Source: PubChem BioAssay (EPA / NIEHS)
“And” between values parts separate entries of the source, which are not always exact repeats. Equal entries are not always repeated. Results filed as inconclusive are left out. Some compounds were tested as several samples or in several runs, with calls that do not always agree. The source made the active and inactive calls. How the source made its calls, unless noted: active means hit-call score of the fitted dose curve at least 0.9, where 1 is the maximum; inconclusive means response in the unintended direction; inactive means score below 0.9.

What was measured:
[1] = BSK_3C_VCAM1: BioMAP Diversity Plus: 3C Assay for Vascular cell adhesion molecule 1 (VCAM1) Biomarker Activity (AID 2282999; active means hit-call score of the fitted dose curve at least 0.9, where 1 is the maximum; inactive means score below 0.9); settings: BioMAP 3C HUVEC, VCAM1 ELISA, cytokine-stimulated; actives raise or lower the signal
Summary of the method: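 Human umbilical vein endothelial cells (3C system), biomarker read by ELISA 24 h after dosing; bidirectional fit against DMSO baseline. Cytotoxicity tracked by SRB total-protein staining in parallel cultures at biomarker time.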

[2] = BSK_4H_Eotaxin3: BioMAP Diversity Plus: 4H Assay for Eotaxin 3 Biomarker Activity (AID 2283000; active means hit-call score of the fitted dose curve at least 0.9, where 1 is the maximum; inactive means score below 0.9); settings: primary human endothelial cells (HUVEC); actives raise or lower the signal
Summary of the method: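 Eotaxin-3 (CCL26) levels were measured by ELISA in HUVEC primary cultures 24 h post-dosing. Gain or loss of signal was fitted in both directions, with DMSO serving as baseline and negative control.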

[3] = molecular target: human Peroxisome Proliferator-activated Receptor alpha (PPARa), PPARA (gene 5465) (UniProt Q07869); assay: ATG_PPARa_TRANS: Attagene TRANS-FACTORIAL HepG2 Assay for human Peroxisome Proliferator-activated Receptor alpha (PPARa) (AID 2283001);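 on AC50: potency for gain of reporter signal over DMSO so agonist or activator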
Sequence of human Peroxisome Proliferator-activated Receptor alpha (PPARa), PPARA (gene 5465) (Q07869 whole entry, looked up, the tested form may be a part): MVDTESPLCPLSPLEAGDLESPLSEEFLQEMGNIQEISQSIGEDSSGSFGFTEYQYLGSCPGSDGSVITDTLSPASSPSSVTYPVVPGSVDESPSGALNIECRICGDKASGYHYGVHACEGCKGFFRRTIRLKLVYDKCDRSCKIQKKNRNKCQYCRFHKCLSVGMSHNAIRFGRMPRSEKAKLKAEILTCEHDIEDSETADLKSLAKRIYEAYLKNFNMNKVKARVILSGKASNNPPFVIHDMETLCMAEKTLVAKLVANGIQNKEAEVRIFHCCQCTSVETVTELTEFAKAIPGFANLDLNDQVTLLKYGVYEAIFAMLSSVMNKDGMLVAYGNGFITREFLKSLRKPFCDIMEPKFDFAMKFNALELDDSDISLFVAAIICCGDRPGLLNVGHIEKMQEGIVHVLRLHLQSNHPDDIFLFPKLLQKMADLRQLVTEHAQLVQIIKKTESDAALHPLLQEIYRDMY
Summary of the method: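 HepG2 cells transiently transfected with multiplexed GAL4-UAS reporters driven by exogenous chimeric NR-Gal4 proteins; reporter mRNA measured after 24 h dosing. Read-out by RT-PCR, 6-FAM labelling, HpaI digestion and capillary electrophoresis; gain of signal versus DMSO.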

[4] = molecular target: human Peroxisome Proliferator-activated Receptor delta (PPARd), PPARD (gene 5467) (UniProt Q03181); assay: ATG_PPARd_TRANS: Attagene TRANS-FACTORIAL HepG2 Assay for human Peroxisome Proliferator-activated Receptor delta (PPARd) (AID 2283002)
Sequence of human Peroxisome Proliferator-activated Receptor delta (PPARd), PPARD (gene 5467) (Q03181 whole entry, looked up, the tested form may be a part): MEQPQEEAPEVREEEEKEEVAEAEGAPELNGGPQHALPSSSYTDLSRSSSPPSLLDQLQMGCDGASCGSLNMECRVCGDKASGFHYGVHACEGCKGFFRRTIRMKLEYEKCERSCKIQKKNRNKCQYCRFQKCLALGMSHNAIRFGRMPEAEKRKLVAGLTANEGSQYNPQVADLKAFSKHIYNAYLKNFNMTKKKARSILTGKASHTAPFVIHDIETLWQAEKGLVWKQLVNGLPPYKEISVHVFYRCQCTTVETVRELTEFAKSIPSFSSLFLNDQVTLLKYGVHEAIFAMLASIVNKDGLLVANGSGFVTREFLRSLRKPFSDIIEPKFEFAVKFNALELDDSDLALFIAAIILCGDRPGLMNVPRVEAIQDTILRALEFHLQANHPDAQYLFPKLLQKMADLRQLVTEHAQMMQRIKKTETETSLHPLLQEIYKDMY
Summary of the method: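 HepG2 cells transiently transfected with GAL4-UAS multiplexed reporter units driven by exogenous chimeric NR-GAL4 proteins; 24 h compound exposure. Reporter mRNA measured by RT-PCR, 6-FAM primer extension, HpaI digestion and capillary electrophoresis; gain of signal fitted relative to DMSO.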

[5] = read-out: Intercellular Adhesion Molecule 1 (ICAM1), ICAM1 (gene 3383); assay: BSK_3C_ICAM1: BioMAP Diversity Plus: 3C Assay for Intercellular Adhesion Molecule 1 (ICAM1) Biomarker Activity (AID 2283003; active means hit-call score of the fitted dose curve at least 0.9, where 1 is the maximum; inactive means score below 0.9); settings: primary human endothelial cells (HUVEC); actives raise or lower the signal
Summary of the method: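 HUVEC primary cells stimulated under 3C conditions; ICAM1 measured by ELISA 24 h after compound dosing. Curves fitted bidirectionally against the DMSO baseline. Overt cytotoxicity checked by SRB staining of parallel cultures.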

[6] = BSK_3C_Proliferation: Cell Proliferation Assessment in the BioMAP Diversity Plus: 3C Assay (AID 2283006; active means hit-call score of the fitted dose curve at least 0.9, where 1 is the maximum; inactive means score below 0.9;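 on AC50: potency may reflect either rise or fall in cell number versus DMSO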); settings: primary human endothelial cells (HUVEC)
Summary of the method: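 Subconfluent HUVEC (3C system) cultured with chemical; relative cell number read at 48 h by sulforhodamine B total-protein staining (0.1% SRB after 10% TCA fixation, 560 nm). Bidirectional fit relative to DMSO.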

[7] = molecular target: Peroxisome proliferator-activated receptor gamma (Homo sapiens) (UniProt P37231); assay: ATG_PPARg_TRANS: Attagene TRANS-FACTORIAL HepG2 Assay for human Peroxisome Proliferator-activated Receptor-gamma (PPARg) (AID 2283007)
Sequence of Peroxisome proliferator-activated receptor gamma (Homo sapiens) (P37231 whole entry, looked up): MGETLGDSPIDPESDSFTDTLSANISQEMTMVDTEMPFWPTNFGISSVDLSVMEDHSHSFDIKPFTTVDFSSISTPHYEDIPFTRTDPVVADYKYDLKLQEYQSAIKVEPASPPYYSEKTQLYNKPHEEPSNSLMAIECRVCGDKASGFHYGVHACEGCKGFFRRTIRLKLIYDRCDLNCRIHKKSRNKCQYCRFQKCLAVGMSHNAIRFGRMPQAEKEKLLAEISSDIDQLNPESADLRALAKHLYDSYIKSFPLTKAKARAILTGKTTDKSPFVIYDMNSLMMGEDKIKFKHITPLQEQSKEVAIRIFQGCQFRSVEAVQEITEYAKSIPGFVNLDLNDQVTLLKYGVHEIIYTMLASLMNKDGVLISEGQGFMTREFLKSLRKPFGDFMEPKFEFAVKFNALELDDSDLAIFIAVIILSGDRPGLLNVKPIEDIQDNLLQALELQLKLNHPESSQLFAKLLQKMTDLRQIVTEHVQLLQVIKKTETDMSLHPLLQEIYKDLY
Summary of the method: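 Twenty-four hours after chemical dosing of transiently transfected HepG2 cells, isolated RNA was converted to cDNA, reporter sequences amplified and 6-FAM-labelled, then HpaI-digested and analysed by capillary electrophoresis. Signal increase against DMSO was fitted.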

[8] = molecular target: Nuclear receptor subfamily 1 group I member 2 (Homo sapiens) (UniProt O75469); assay: ATG_PXR_TRANS: Attagene TRANS-FACTORIAL HepG2 Assay for human Pregnane X Receptor (PXR) (AID 2283008)
Sequence of Nuclear receptor subfamily 1 group I member 2 (Homo sapiens) (O75469 whole entry, looked up, the tested form may be a part): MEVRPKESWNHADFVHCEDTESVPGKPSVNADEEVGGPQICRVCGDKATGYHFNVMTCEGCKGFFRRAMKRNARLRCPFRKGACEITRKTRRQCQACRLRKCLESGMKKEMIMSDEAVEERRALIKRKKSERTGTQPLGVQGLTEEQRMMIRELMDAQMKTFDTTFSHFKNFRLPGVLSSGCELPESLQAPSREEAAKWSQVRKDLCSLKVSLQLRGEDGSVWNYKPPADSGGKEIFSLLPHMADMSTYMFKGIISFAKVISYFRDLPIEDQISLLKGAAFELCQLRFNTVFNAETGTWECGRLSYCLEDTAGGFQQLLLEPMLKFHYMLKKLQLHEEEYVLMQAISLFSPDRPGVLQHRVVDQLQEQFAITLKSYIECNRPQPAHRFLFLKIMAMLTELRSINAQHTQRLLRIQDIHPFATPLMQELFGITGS
Summary of the method: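 Measures mRNA induction of a GAL4-UAS-driven reporter in human HepG2 cells transiently expressing PXR fused to Gal4, following 24 h treatment. DMSO served as negative control and baseline.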

[9] = molecular target: human Retinoic Acid Receptor gamma (RARg), RARG (gene 5916) (UniProt P13631); assay: ATG_RARg_TRANS: Attagene TRANS-FACTORIAL HepG2 Assay for human Retinoic Acid Receptor gamma (RARg) (AID 2283009)
Sequence of human Retinoic Acid Receptor gamma (RARg), RARG (gene 5916) (P13631 whole entry, looked up, the tested form may be a part): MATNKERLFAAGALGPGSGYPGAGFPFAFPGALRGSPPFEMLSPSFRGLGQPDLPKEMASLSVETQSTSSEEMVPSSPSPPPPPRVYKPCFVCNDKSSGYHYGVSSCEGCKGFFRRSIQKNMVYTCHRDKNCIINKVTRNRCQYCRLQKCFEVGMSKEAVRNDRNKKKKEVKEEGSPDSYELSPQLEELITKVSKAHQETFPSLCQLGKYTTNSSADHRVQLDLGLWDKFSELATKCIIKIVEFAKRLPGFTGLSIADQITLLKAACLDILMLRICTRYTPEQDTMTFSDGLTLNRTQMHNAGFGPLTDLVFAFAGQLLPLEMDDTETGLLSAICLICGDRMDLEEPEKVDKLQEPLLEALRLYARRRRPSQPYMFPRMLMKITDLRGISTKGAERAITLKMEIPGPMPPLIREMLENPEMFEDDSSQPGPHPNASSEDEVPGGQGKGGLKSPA
Summary of the method: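 HepG2 transiently transfected with GAL4-UAS reporter units and chimeric NR-Gal4 constructs; 24 h compound exposure. Reporter mRNA quantified by RT-PCR, FAM labeling, HpaI digestion and capillary electrophoresis; gain-of-signal versus DMSO.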

[10] = molecular target: human RAR-related Orphan Receptor gamma (RORg), RORC (gene 6097) (UniProt P51449); assay: ATG_RORg_TRANS: Attagene TRANS-FACTORIAL HepG2 Assay for human RAR-related Orphan Receptor gamma (RORg) (AID 2283011)
Sequence of human RAR-related Orphan Receptor gamma (RORg), RORC (gene 6097) (P51449 whole entry, looked up, the tested form may be a part): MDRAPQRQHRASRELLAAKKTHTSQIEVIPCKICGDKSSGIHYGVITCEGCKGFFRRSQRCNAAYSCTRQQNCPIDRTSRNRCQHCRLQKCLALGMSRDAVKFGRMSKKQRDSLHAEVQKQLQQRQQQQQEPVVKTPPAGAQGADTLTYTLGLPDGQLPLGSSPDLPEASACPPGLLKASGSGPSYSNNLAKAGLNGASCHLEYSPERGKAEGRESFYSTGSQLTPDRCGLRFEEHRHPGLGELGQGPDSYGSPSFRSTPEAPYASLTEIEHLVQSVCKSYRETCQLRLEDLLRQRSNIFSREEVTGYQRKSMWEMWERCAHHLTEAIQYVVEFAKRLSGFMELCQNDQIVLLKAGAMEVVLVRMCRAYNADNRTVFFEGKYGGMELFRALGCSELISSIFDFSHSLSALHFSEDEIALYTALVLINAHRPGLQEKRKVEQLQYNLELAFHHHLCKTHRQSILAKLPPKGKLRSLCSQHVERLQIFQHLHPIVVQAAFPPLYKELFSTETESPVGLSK
Summary of the method: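 HepG2 cells transiently transfected with GAL4-UAS reporter units and chimeric RORg-Gal4 construct; after 24 h chemical exposure, reporter mRNA measured by RT-PCR with fluorescent capillary electrophoresis, gain of signal fitted against DMSO.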

[11] = molecular target: human Thyroid Receptor alpha (THRa1), THRA (gene 7067) (UniProt P10827); assay: ATG_THRa1_TRANS: Attagene TRANS-FACTORIAL HepG2 Assay for human Thyroid Receptor alpha (THRa1) (AID 2283014)
Sequence of human Thyroid Receptor alpha (THRa1), THRA (gene 7067) (P10827 whole entry, looked up, the tested form may be a part): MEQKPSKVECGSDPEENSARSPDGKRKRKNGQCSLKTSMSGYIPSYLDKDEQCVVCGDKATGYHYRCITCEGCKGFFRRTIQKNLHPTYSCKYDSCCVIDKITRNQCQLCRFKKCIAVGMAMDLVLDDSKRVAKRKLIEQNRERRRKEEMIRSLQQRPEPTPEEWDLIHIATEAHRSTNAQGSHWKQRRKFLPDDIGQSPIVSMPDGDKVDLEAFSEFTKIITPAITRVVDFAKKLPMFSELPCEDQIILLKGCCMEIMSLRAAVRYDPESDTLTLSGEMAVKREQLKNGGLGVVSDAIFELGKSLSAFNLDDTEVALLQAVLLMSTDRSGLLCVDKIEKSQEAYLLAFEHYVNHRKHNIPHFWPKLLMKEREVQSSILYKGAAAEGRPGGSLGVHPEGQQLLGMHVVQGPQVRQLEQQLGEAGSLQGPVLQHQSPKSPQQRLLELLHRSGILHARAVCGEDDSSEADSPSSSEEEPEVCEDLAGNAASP
Summary of the method: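 HepG2 cells transiently transfected with chimeric NR-Gal4 and GAL4-UAS reporter units, dosed 24 h. Reporter mRNA quantified by RT-PCR, fluorescent labeling, HpaI digestion and capillary electrophoresis; gain-of-signal fit versus DMSO.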

[12] = read-out: E-selectin (Homo sapiens) (UniProt P16581); assay: BSK_3C_Eselectin: BioMAP Diversity Plus: 3C Assay for Eselectin Biomarker Activity (AID 2283015; active means hit-call score of the fitted dose curve at least 0.9, where 1 is the maximum; inactive means score below 0.9); settings: primary human endothelial cells (HUVEC); actives raise or lower the signal
Summary of the method: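 Primary human umbilical vein endothelial cells (3C system), read 24 h after compound addition; E-selectin measured by ELISA. Bidirectional curve fitting against DMSO baseline; cytotoxicity by parallel SRB total-protein staining.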

[13] = read-out: Interleukin-1 alpha (IL1a), IL1A (gene 3552); assay: BSK_BE3C_IL1a: BioMAP Diversity Plus: BE3C Assay for Interleukin-1 alpha (IL1a) Biomarker Activity (AID 2283016; active means hit-call score of the fitted dose curve at least 0.9, where 1 is the maximum; inactive means score below 0.9); settings: primary human bronchial epithelial cells; actives raise or lower the signal
Summary of the method: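 Human primary bronchial epithelial cells, 24 h chemical exposure; IL-1a quantified by ELISA, fitted bidirectionally against DMSO. Cytotoxicity assessed in parallel by SRB total-protein staining at the time of measurement.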

[14] = read-out: Monocyte Chemoattractant Protein-1 (MCP1), CCL2 (gene 6347); assay: BSK_3C_MCP1: BioMAP Diversity Plus: 3C Assay for Monocyte Chemoattractant Protein-1 (MCP1) Biomarker Activity (AID 2283017; active means hit-call score of the fitted dose curve at least 0.9, where 1 is the maximum; inactive means score below 0.9); settings: primary human endothelial cells (HUVEC); actives raise or lower the signal
Summary of the method: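 Human umbilical vein endothelial cells (3C system) exposed to chemicals for 24 h; MCP-1 quantified by ELISA against the DMSO baseline with bidirectional fitting, and parallel SRB staining used to assess cytotoxicity.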

[15] = read-out: Monocyte Chemoattractant Protein-1 (MCP1), CCL2 (gene 6347); assay: BSK_4H_MCP1: BioMAP Diversity Plus: 4H Assay for Monocyte Chemoattractant Protein-1 (MCP1) Biomarker Activity (AID 2283018; active means hit-call score of the fitted dose curve at least 0.9, where 1 is the maximum; inactive means score below 0.9); settings: primary human endothelial cells (HUVEC); actives raise or lower the signal
Summary of the method: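 Human umbilical vein endothelial cells (4H system) exposed to chemicals for 24 h in 96-well format. MCP-1 measured by ELISA; bidirectional fitting against DMSO, with SRB total-protein staining in parallel cultures for cytotoxicity.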

[16] = molecular target: human Retinoic Acid Receptor beta (RARb), RARB (gene 5915) (UniProt P10826); assay: ATG_RARb_TRANS: Attagene TRANS-FACTORIAL HepG2 Assay for human Retinoic Acid Receptor beta (AID 2283004)
Summary of the method: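 HepG2 cells were transiently transfected with GAL4-UAS reporter units that report activity of exogenous chimeric NR-Gal4 proteins, then exposed to compound for 24 h. Reporter mRNA was quantified by RT-PCR with capillary electrophoresis fluorescence, as gain of signal over DMSO.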

[17] = molecular target: human RAR-related Orphan Receptor beta (RORb), RORB (gene 6096) (UniProt Q92753); assay: ATG_RORb_TRANS: Attagene TRANS-FACTORIAL HepG2 Assay for human RAR-related Orphan Receptor beta (RORb) (AID 2283010)
Sequence of human RAR-related Orphan Receptor beta (RORb), RORB (gene 6096) (Q92753 whole entry, looked up, the tested form may be a part): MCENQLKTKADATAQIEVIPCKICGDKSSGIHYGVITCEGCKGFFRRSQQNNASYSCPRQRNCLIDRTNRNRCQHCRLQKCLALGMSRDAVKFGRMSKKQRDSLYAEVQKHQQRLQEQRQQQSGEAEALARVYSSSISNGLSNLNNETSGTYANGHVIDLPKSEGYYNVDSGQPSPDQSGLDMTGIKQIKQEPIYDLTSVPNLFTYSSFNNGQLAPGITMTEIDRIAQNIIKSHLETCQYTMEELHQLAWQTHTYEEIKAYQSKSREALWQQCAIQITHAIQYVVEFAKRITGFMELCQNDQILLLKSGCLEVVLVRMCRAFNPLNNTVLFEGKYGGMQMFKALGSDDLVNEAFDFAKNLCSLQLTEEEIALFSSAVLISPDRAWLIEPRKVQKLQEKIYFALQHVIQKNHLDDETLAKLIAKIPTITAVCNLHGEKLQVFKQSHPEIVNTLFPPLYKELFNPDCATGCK
Summary of the method: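 HepG2 cells transiently transfected with GAL4-UAS reporter units expressing chimeric NR-Gal4 protein; reporter mRNA measured 24 h after dosing by RT-PCR, 6-FAM labelling and capillary electrophoresis. Gain-of-signal fitted relative to DMSO baseline.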

[18] = molecular target: human Retinoid X Receptor beta (RXRb), RXRB (gene 6257) (UniProt P28702); assay: ATG_RXRb_TRANS: Attagene TRANS-FACTORIAL HepG2 Assay for human Retinoid X Receptor beta (RXRb) (AID 2283013)
Sequence of human Retinoid X Receptor beta (RXRb), RXRB (gene 6257) (P28702 whole entry, looked up, the tested form may be a part): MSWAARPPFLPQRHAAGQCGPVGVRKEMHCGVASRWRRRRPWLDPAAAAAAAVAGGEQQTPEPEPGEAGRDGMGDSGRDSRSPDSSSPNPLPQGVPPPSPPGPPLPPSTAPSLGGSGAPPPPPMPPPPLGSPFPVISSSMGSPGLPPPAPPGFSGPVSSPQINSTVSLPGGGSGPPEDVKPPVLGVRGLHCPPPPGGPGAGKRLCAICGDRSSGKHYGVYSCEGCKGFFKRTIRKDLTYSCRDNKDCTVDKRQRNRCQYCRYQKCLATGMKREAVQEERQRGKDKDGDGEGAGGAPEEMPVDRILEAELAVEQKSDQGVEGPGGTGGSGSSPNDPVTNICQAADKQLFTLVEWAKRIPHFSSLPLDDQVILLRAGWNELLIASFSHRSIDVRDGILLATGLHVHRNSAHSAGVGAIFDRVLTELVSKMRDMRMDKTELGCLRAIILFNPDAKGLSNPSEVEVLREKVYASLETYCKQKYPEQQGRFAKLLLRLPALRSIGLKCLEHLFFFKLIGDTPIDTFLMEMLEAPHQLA
Summary of the method: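 HepG2 cells were transiently transfected with multiplexed GAL4-UAS reporters and a chimeric RXRb-Gal4 construct, then exposed for 24 h. Reporter mRNA was quantified by RT-PCR, FAM labeling, HpaI digestion and capillary electrophoresis; gain of signal was scored against DMSO.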

[19] = molecular target: Retinoic acid receptor alpha (Homo sapiens) (UniProt P10276); assay: ATG_RARa_TRANS: Attagene TRANS-FACTORIAL HepG2 Assay for human Retinoic Acid Receptor alpha (RARa) (AID 2283005)
Sequence of Retinoic acid receptor alpha (Homo sapiens) (P10276 whole entry, looked up, the tested form may be a part): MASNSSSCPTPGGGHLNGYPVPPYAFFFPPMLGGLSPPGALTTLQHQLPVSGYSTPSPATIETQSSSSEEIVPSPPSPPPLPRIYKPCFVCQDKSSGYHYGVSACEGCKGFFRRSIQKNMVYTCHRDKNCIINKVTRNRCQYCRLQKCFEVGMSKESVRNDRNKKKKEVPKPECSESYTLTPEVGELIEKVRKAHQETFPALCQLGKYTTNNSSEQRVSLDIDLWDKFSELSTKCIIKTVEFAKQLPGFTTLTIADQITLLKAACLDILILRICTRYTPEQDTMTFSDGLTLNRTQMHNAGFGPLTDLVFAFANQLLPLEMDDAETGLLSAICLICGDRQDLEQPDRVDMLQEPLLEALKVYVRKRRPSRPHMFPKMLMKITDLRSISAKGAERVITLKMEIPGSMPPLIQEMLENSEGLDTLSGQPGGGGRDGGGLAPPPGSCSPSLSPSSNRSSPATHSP
Summary of the method: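 HepG2 transiently transfected with multiplex GAL4-UAS reporter units including a human RARa–GAL4 chimera; 24 h compound exposure. Reporter mRNA quantified by RT-PCR, 6-FAM labeling and capillary electrophoresis; gain of signal versus DMSO.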

[20] = molecular target: Retinoic acid receptor RXR-alpha (Homo sapiens) (UniProt P19793); assay: ATG_RXRa_TRANS: Attagene TRANS-FACTORIAL HepG2 Assay for human Retinoid X Receptor alpha (RXRa) (AID 2283012)
Summary of the method: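 HepG2 cells transiently transfected with GAL4-UAS reporter units and chimeric RXRa-Gal4 protein, treated 24 h. Reporter mRNA measured by RT-PCR, fluorescent labelling, HpaI digestion and capillary electrophoresis. Induction fitted against DMSO.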

Measured: AC50

O=S(=O)(O)C(F)(F)C(F)(F)C(F)(F)C(F)(F)F
not listed: [16] | [17] | [18] | [19] | [20]
inactive: all other assays above

CCCCCCCCCC[N+](C)(C)CCCCCCCCCC
inactive: [3] | [19] | [7] | [8] | [9] | [10] | [11]
active: [1] 6.12 µM | [2] 4.08 µM | [5] 6.48 µM | [6] 1.8 µM | [12] 4.77 µM | [13] 7.76 µM | [14] 3.59 µM | [15] 3.16 µM

O=C(O)C(F)(F)C(F)(F)C(F)(F)C(F)(F)C(F)(F)C(F)(F)C(F)(F)C(F)(F)F
active: [1] 49.5 µM and 30 µM | [2] 40.2 µM and 43.3 µM | [3] 15.9 µM and 27.4 µM and 22.5 µM | [6] 49.7 µM and 48 µM | [7] 43.4 µM and 70 µM and 42.3 µM | [8] 47.5 µM and 104 µM and 50 µM | [18] 13.3 µM and 41.1 µM and 26.3 µM | [13] 35 µM and 49.9 µM and 46.6 µM | [14] 54.7 µM
inactive: [1] | [2] | [4] | [5] | [6] | [9] | [17] | [10] | [11] | [12] | [14] | [15]

CCNc1nc(NC(C)C)nc(SC)n1
not listed: [9] | [10] | [16] | [17] | [19] | [20]
inactive: all other assays above

Oc1c(Cl)c(Cl)c(Cl)c(Cl)c1Cl
inactive: [3] | [5] | [19] | [8] | [9] | [17] | [18] | [11] | [15]
active: [1] 10.2 µM and 32.3 µM | [2] 17 µM and 9.54 µM | [5] 33.7 µM | [6] 15.4 µM and 14.7 µM | [7] 4.28 µM and 2.53 µM and 7.91 µM | [8] 13.8 µM and 3.3 µM | [12] 14 µM and 10.8 µM | [13] 13.8 µM and 21.4 µM | [14] 13.7 µM | [15] 7.96 µM

ClC(Cl)=C(c1ccc(Cl)cc1)c1ccc(Cl)cc1
inactive: [3] | [4] | [7] | [17] | [11] | [13]
active: [1] 31.3 µM | [2] 31.2 µM | [3] 26.2 µM | [5] 34 µM | [8] 6.11 µM [middle of 4 runs] | [18] 17.5 µM [middle of 4 runs] | [12] 30.7 µM | [15] 20 µM

Clc1ccc(Cl)cc1
not listed: [11] | [19] | [20]
inactive: all other assays above

COS(=O)(=O)OC
not listed: [7] | [8] | [9] | [10] | [16] | [19]
inactive: all other assays above
